Compound activity from PubChem.
HT1080 IDH1KD tx: kills HT-1080 cells with IDH1 knockdown | AID 686971 | hit rate 2% among 360,000 | Potency, µM (doses to about 46.1 µM), without a hit: at the top dose activity, negative = toxicity, actives largely listed as cytotoxic | HT-1080 IDH1 knockdown viability, ATP luminescence, 48 h;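 note: 0% = DMSO wells and -100% = cell-free medium wells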
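Viability of IDH1-knockdown HT-1080 fibrosarcoma cells was assessed by CellTiter-Glo after 48 h at 37 °C with titrated compound; concentration-effect curves were classified by fit quality and response size.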
HT1080-NT tox: kills 2HG-producing HT-1080-NT fibrosarcoma cells | AID 686970 | HT-1080-NT fibrosarcoma viability, CellTiter-Glo ATP luminescence, 48 h | Potency, µM (series often up to 46.1 µM), for inactives: at the top dose activity, negative = less viability, most hits filed as cytotoxic | hit rate 1.6% among 360,000;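 note: NT is the 2HG producing partner of a matched IDH1 knockdown line; 0% = DMSO-treated cells and -100% = media-only wells without cells; nearly all actives have a fitted effect of over 55% in size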
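Read-out is CellTiter-Glo luminescence after 10 minutes at room temperature, following 48 hours' compound treatment of HT-1080-NT cells (750 cells/well, RPMI, 5% FBS, 37 degrees C).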
KB-V1 cytotox: KB-V1 MDR subline cytotoxicity; KB-V1 MDR cells viability, CellTiter-Glo, 72 h; Potency, µM (doses to about 46.1 µM), hits mostly cytotoxic; hit rate 3.4% among 400,000; AID 1347076; note: nearly all actives have a fitted effect of over 60% in size
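KB-V1, DMEM (no phenol red) + 10% FBS; cpd pin-transferred, titration series; 72 h, 37 degrees C; CellTiter-Glo, luminescence. Data normalized, curve-fit.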
KB-3-1 cytotox: KB-3-1 parental cell cytotoxicity | Potency, µM (series often up to 46.1 µM), usual class: cytotoxic | KB-3-1 viability, CellTiter-Glo ATP luminescence, 72 h | hit rate 1.4% among 400,000 | AID 1347075; note: nearly all actives have a fitted effect of over 60% in size
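Here the drug-naive KB-3-1 line serves as comparator for MDR sub-line selectivity; cells received compound titrations, 72 h at 37 °C, then CellTiter-Glo readout.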
* = called active by the depositor; i = inactive; ? = inconclusive; . = not tested or not shown; [ ] = dose if it differs, or a comment. A selection: hits, their analogues and other compounds. The true share with any hit is near 5.7%. Calls come from the whole dose curve; as a rule, active = well fitted curve in the direction sought with a large enough effect; inconclusive = small, poorly fitted or top-dose-only effect, or another doubt; inactive = no such curve, though single readings can be large; an effect the other way counts as inactive or inconclusive. Unless noted, % is set by controls: 0 for no effect and ±100 for the full control effect; potency is the fitted concentration of half-maximal effect.

SMILES	HT1080 IDH1KD tx	HT1080-NT tox	KB-V1 cytotox	KB-3-1 cytotox
O=C(Nc1ccc(Br)cn1)c1cccc(C(=O)Nc2ccc(Br)cn2)c1	-4%	-4%	i	i
CCOC(=O)c1c(NC(=O)CSc2cn(CCNC(=O)c3ccccc3OC)c3ccccc23)sc2c1CCC2	.	.	i	i
Cc1nc2ncccn2c1-c1csc(Nc2ccccc2)n1	-10%	0%	i	i
O=C1CC(c2cccc(Cl)c2)c2cc3c(cc2N1)CCC3 (stereo unspecified)	?	7.1µM*	8.2µM*	i
Cc1nc(Nc2ccc(O)cc2)c2c3c(sc2n1)CCCC3	-24%	?	i	i
N#C/C(=C\c1ccncc1)c1nc2ccccc2o1	?	?	i	i
O=C(Nc1ccc(Oc2ccc(S(=O)(=O)N3CCOCC3)cn2)cc1)c1ccco1	1%	0%	18µM*	i
CC(=O)c1cccc(-n2nnnc2SCC(=O)N2CCCC2)c1	4%	5%	i	i
CC1Cc2ccccc2N1C(=O)CSc1nnc(-c2ccc(S(=O)(=O)N3CCCC3)cc2)o1 (stereo unspecified)	1%	2%	2.1µM*	i
O=C(COC(=O)c1cccc(S(=O)(=O)NCc2ccccc2)c1)c1ccccc1	1%	5%	i	i
Cc1cc2c(cc1S(=O)(=O)N(C)CC(=O)Nc1ccc(C#N)cc1)OCC(=O)N2	.	.	i	i
CN(C(=O)Cn1c(=O)n(Cc2ccc(C(=O)NCc3ccc4c(c3)OCO4)cc2)c(=O)c2ccccc21)c1ccccc1	.	.	i	i
CSCCC(NC(=O)COc1ccccc1)C(=O)N(C)CC(=O)Nc1ccc(Cl)cc1 (stereo unspecified)	-8%	-11%	3.7µM*	i
COC(=O)c1ccccc1NC(=O)c1nc(-c2ccc(C)cc2)n2c1CCCCC2	.	.	15µM*	?
CCOC(=O)C1=C(C)NC2=C(C(=O)CC(c3ccc(OC)c(OC)c3)C2)C1c1ccc(C)o1 (stereo unspecified)	-3%	-4%	18µM*	i
COC(=O)c1sc2cccc(F)c2c1S(=O)(=O)NCc1ccc(Cl)cc1	.	.	?	i
CN(Cc1nc2ccccc2c(=O)[nH]1)C(=O)c1cc(-c2ccc(Br)cc2)nc2ccccc12	-27%	-15%	15µM*	i
O=C1NC[C@H](c2ccccc2)OC(=O)[C@@H](Cc2ccc(F)cc2)CC/C=C/C[C@H]1CC(=O)N(CCO)Cc1ccccc1	.	23µM*	?	?
COc1ccccc1NS(=O)(=O)c1cc(NC(=S)Nc2cc(C)cc(C)c2)ccc1Cl	10%	11%	15µM*	?
CCc1c(C)sc2c1CCN(C(=O)Nc1cc(Cl)c(OC)cc1OC)C2c1ccccc1 (stereo unspecified)	.	.	i	i
O=C(NC(=S)N1CCOCC1)c1cn(-c2ccccc2)nc1-c1ccccc1	-5%	-20%	5.8µM*	i
CCc1nn(CC(=O)N2CCN(c3cccc(C(F)(F)F)c3)CC2)c(=O)c2cccn12	.	.	i	i
CCN(C(=O)COC(=O)c1cc(-c2cccc3ccccc23)nc2ccccc12)C1CCS(=O)(=O)C1 (stereo unspecified)	-10%	-1%	18µM*	i
O=C(NC1CCCCCC1)C1c2ccccc2C(=O)N1Cc1ccc(F)cc1 (stereo unspecified)	.	.	i	i
O=C(CSc1ncnc2c1oc1ccccc12)NCC1CCCO1 (stereo unspecified)	1%	4%	i	i
SMILES	HT1080 IDH1KD tx	HT1080-NT tox	KB-V1 cytotox	KB-3-1 cytotox
CC1CCCN(C(=O)Cc2cn(Cc3cccc(Cl)c3)c3ccccc23)C1 (stereo unspecified)	?	?	?	i
COC(=O)[C@]12CCCCC=C1N(CCC1=CCCCC1)C(=O)[C@H](CC(=O)NCc1cccc(C(F)(F)F)c1)C2	?	?	?	i
Cc1cc(Cl)ccc1N(CC(=O)N=Nc1c(O)[nH]c2ccccc12)S(C)(=O)=O	-26%	-1%	i	i
Cc1nc(NC(=S)NC(=O)c2cncc(Br)c2)ccc1Br	4%	2%	3.7µM*	?
CCn1c(=O)cc(SCC(=O)NCc2ccco2)c2ccccc21	5µM*	7.9µM*	?	26µM*
CCCCCSc1nc2sc3c(c2c(=O)n1-c1ccc(OC)cc1)CCN(C(C)=O)C3	.	.	i	?
COc1cc(C(=O)c2cc3c(cc2C)OCO3)cc(OC)c1OC	?	?	0.41µM*	0.16µM*
CCn1c2ccccc2c2cc(NC(=O)CSc3nnc(-c4ccccc4)o3)ccc21	21µM*	?	?	i
CN(C)C(=O)COc1ccccc1C(=O)OCC(=O)N(CCC#N)c1ccccc1	.	.	?	i
COc1ccc(C(=O)Nc2sc3c(c2C(=O)O)CC(C)(C)OC3)cc1	?	-26%	?	?
COc1ccc(NC(=O)C2(C)CCN2Cc2csc3ccccc23)cc1OC (stereo unspecified)	?	-23%	i	i
CN(C)/C=C/C(=O)/C=C/c1ccc(Cl)cc1	?	12µM*	i	i
O=C(CSc1nnnn1-c1cccc(F)c1)NC1CCCCC1	-1%	0%	18µM*	i
CCOC(=O)c1c(NC(=O)/C=C/C(=O)O)sc(C)c1-c1ccc(F)cc1	?	21µM*	?	?
COC(=O)c1ccc(OC)c(CN2C(=O)N(c3ccc(C(C)=O)cc3)S(=O)(=O)c3ccccc32)c1	.	.	i	i
COc1cc(CN2CCC(C(=O)NC(c3ccc(F)cc3)c3ncccc3C)CC2)cc(OC)c1 (stereo unspecified)	-25%	-18%	i	i
Cc1cc(C)c2nc(N3CCC(C(=O)NCCCN4CCCCC4)CC3)sc2c1	18µM*	23µM*	?	?
N#C/C(=C/c1ccc(Sc2nc3ccccc3[nH]2)o1)c1ccccc1F	?	?	3.7µM*	i
Cc1ccc(S(=O)(=O)N2CCN(c3ncnc4scc(-c5ccccc5)c34)CC2)cc1	19%	10%	7.3µM*	?
COc1ccccc1-c1cc(C(=O)Nc2cccnc2)no1	0.25µM*	0.32µM*	?	0.16µM*
CCOc1ccc(S(=O)(=O)N(C)CCO)cc1-c1nc2c(C(C)(C)C)nn(C)c2c(=O)[nH]1	-7%	-6%	10µM*	?
Cc1ccc(Cl)cc1-n1c(CCC(=O)O)ccc1-c1cccs1	.	.	?	i
COc1ccc(NC(=O)Nc2cc(C)cc(C)c2)cn1	0%	2%	?	i
CCc1ccccc1N(C)C	.	.	i	i
O=C(/C(=C/O)N=Nc1ccccc1)c1cccs1	?	16µM*	i	i
CC(C)(C)c1ccc(C(=O)N2CCN(CCNC(=O)C(=O)NCc3ccccc3)CC2)cc1	2%	8%	7.3µM*	i
Cc1ccccc1-c1ccc(Nc2ccc(N3CCOCC3)cc2)nn1	-26%	-1%	21µM*	i
